Experimental data as given in PubChem BioAssay (NCI).
The panel holds about 83,000 compounds, 20% with a hit somewhere; the sample as a whole holds those more often.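 Method: cells in 96-well plates; compound added at one concentration; 48 h incubation; percent growth measured; values under 10 scored active.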 A number with no mark means an inactive call. Activity calls are given as the source filed them.

Key:
Assay in all cases: NCI-60 one-dose screen, 48 h (100 = growth as untreated, 0 = no growth, -100 = all killed)
Conditions in all cases: 10 µM unless noted
[1] = test system: NCI-H23 lung
[2] = test system: NCI-H226 lung
[3] = test system: NCI-H322M lung
[4] = test system: HOP-62 NSCLC
[5] = test system: NCI-H460 lung
[6] = test system: HOP-92 NSCLC
[7] = test system: NCI-H522 lung
[8] = test system: A549/ATCC NSCLC
[9] = test system: 786-0 renal
[10] = test system: COLO 205 colon
[11] = test system: DU-145 prostate
[12] = test system: K-562 leukemia
[13] = test system: MALME-3M melanoma
[14] = test system: MDA-MB-231 breast
[15] = test system: RXF 393 renal
[16] = test system: SF-268 CNS
[17] = test system: SF-295 CNS
[18] = test system: SF-539 CNS
[19] = test system: UACC-257 melanoma
[20] = test system: M14 melanoma

COC(=O)[C@@H](C)C[C@H](Cc1ccccc1)NC(=O)c1csc([C@@H](C[C@H](C(C)C)N(C)C(=O)[C@@H](NC(=O)CN(C)C)C2CC2)OC(C)=O)n1
growth [1]: 25%
growth [2]: 19.1%
growth [3]: 47.7%
growth [4]: 19.1%
growth [5]: 10.3%
growth [6]: 26.4%
growth [7]: -44.7% (active)
growth [8]: 13.5%
growth [9]: 21%
growth [10]: -72.8% (active)
growth [11]: 3.44% (active)
growth [12]: 9.12% (active)
growth [13]: 69.8%
growth [14]: 24.2%
growth [15]: 37.6%
growth [16]: 33.3%
growth [17]: 13.5%
growth [18]: 0.502% (active)
growth [19]: 60.3%
growth [20]: 13%

CC1=C(CCCOC(=O)CN)C2=C(C)C3(CC3)[C@@](C)(O)C(=O)C2=C1
growth [1]: 9.41% (active)
growth [2]: 90.5%
growth [3]: 97.1%
growth [4]: 71.5%
growth [5]: 15.3%
growth [6]: 70.5%
growth [7]: 66.2%
growth [8]: 68.7%
growth [9]: 78.8%
growth [10]: 49.6%
growth [11]: 17%
growth [12]: 90.2%
growth [13]: 114%
growth [14]: 95.2%
growth [15]: -16.4% (active)
growth [16]: 48.7%
growth [17]: 86.8%
growth [18]: 94%
growth [19]: 86%
growth [20]: 73.8%

Fc1ccc(N2COOC3(OOC2)C2CC4CC(C2)CC3C4)cc1
growth [1]: 69.4%
growth [2]: 105%
growth [3]: 91.1%
growth [4]: 83.6%
growth [5]: 101%
growth [6]: 29%
growth [7]: 85.2%
growth [8]: 90.2%
growth [9]: 12.6%
growth [10]: 116%
growth [11]: 90.8%
growth [12]: 26.7%
growth [13]: 106%
growth [14]: 95.5%
growth [15]: 115%
growth [16]: 91.5%
growth [17]: 87.5%
growth [18]: 82.5%
growth [19]: 89.6%
growth [20]: 89.5%

O=P(Oc1ccc(Cl)cc1)(N1CC1)N1CC1
growth [1]: 65.4%
growth [2]: 87.8%
growth [3]: 99.6%
growth [4]: 81.3%
growth [5]: 39.3%
growth [6]: 81.2%
growth [7]: 66.8%
growth [8]: 60.2%
growth [9]: 84.5%
growth [10]: 94.6%
growth [11]: 54.4%
growth [12]: 85.3%
growth [13]: 104%
growth [14]: 106%
growth [15]: 73.9%
growth [16]: 89%
growth [17]: 66.2%
growth [18]: 81.4%
growth [19]: 94.8%
growth [20]: 86.5%

O=c1[nH]cc(N(CCCl)CCCl)c(=O)[nH]1
growth [1]: 54.2%
growth [2]: 76.5%
growth [3]: 96.6%
growth [4]: 103%
growth [5]: 31.8%
growth [6]: 2.65% (active)
growth [7]: 53.8%
growth [8]: 77.5%
growth [9]: 44.9%
growth [10]: 81%
growth [11]: 52.4%
growth [12]: 83%
growth [13]: 62.5%
growth [14]: 95.2%
growth [15]: 68.6%
growth [16]: 52%
growth [17]: 49.6%
growth [18]: 46.2%
growth [19]: 62%
growth [20]: 73.5%

COC(=O)C12CC(NC(=O)c3csc([C@@H](C[C@H](C(C)C)N(C)C(=O)[C@@H](NC(=O)[C@H]4CCCCN4C)C4CC4)OC(C)=O)n3)(C1)C2
growth [1]: 29.4%
growth [2]: 14.6%
growth [3]: 45%
growth [4]: 6.31% (active)
growth [5]: 7.21% (active)
growth [6]: 18.7%
growth [7]: -4.14% (active)
growth [8]: 13%
growth [9]: 24.5%
growth [10]: -64.5% (active)
growth [11]: 4.38% (active)
growth [12]: 7.65% (active)
growth [13]: 70%
growth [14]: -0.474% (active)
growth [15]: 14.5%
growth [16]: 21.9%
growth [17]: 6.6% (active)
growth [18]: -28.5% (active)
growth [19]: 42.2%
growth [20]: 14.8%

CC(=O)O[C@H]1C(=O)[C@@]2(C)[C@H]([C@H](OC(=O)c3ccccc3)[C@]3(O)C[C@H](OC(=O)[C@H](OC(=O)OCC4COC(C)(C)O4)[C@@H](NC(=O)c4ccccc4)c4ccccc4)C(C)=C1C3(C)C)[C@]1(OC(C)=O)CO[C@@H]1C[C@@H]2O (stereo not given in full)
growth [1]: 37.8%
growth [2]: 72.8%
growth [3]: 40.6%
growth [4]: 48.1%
growth [5]: 13.1%
growth [6]: 74%
growth [7]: 38.7%
growth [8]: 30%
growth [9]: 54.2%
growth [10]: 7.19% (active)
growth [11]: 22.9%
growth [12]: 19.8%
growth [13]: 45%
growth [14]: 39.9%
growth [15]: 32.9%
growth [16]: 61.1%
growth [17]: 17.5%
growth [18]: 24.9%
growth [19]: 59.4%
growth [20]: -14.7% (active)

CCCCCCCCCCCCNC(c1ccccc1)C(O)c1ccccc1 (stereo not given)
growth [1]: 78.7%
growth [2]: 103%
growth [3]: 88.2%
growth [4]: 90.3%
growth [5]: 93.4%
growth [6]: 80.7%
growth [7]: 69.1%
growth [8]: 84.7%
growth [9]: 79.3%
growth [10]: -30.7% (active)
growth [11]: 83.5%
growth [12]: 24.1%
growth [13]: 68.3%
growth [14]: 39.9%
growth [15]: 59%
growth [16]: 79%
growth [17]: 107%
growth [18]: 87.9%
growth [19]: 99.9%
growth [20]: 93.3%

C/C(Cc1ccc(Cl)cc1)=C(\c1ccc(OCCN2CCOCC2)cc1)c1ccc(OC(=O)Cc2ccccc2)cc1
growth [1]: 92.9%
growth [2]: 101%
growth [3]: 83%
growth [4]: 102%
growth [5]: 95.8%
growth [6]: 77.2%
growth [7]: 69.7%
growth [8]: 78.9%
growth [9]: 92.6%
growth [10]: 99.8%
growth [11]: 107%
growth [12]: 79.5%
growth [13]: 99%
growth [14]: 96.5%
growth [15]: 94.7%
growth [16]: 95.6%
growth [17]: 99.9%
growth [18]: 108%
growth [19]: 86.1%
growth [20]: 89.4%

COc1ccc2c(c1)c(C1(O)CC(CSC#N)OC1=O)cn2C(=O)c1ccc(Cl)cc1 (stereo not given)
growth [1]: 89.3%
growth [2]: 94.8%
growth [3]: 73.5%
growth [4]: 104%
growth [5]: 104%
growth [6]: 109%
growth [7]: 95.9%
growth [8]: 98.6%
growth [9]: 102%
growth [10]: 127%
growth [11]: 114%
growth [12]: 98.5%
growth [13]: 81.9%
growth [14]: 92.9%
growth [15]: 114%
growth [16]: 106%
growth [17]: 90.2%
growth [18]: 96.3%
growth [19]: 95.5%
growth [20]: 96.4%

COC(=O)[C@@H](C)C[C@H](Cc1ccccc1)NC(=O)c1csc([C@@H](C[C@H](C(C)C)N(C)C(=O)[C@@H](NC(=O)[C@H]2CCCN2C)C2CC2)OC(C)=O)n1
growth [1]: 23.5%
growth [2]: 24.1%
growth [3]: 50.9%
growth [4]: 12.2%
growth [5]: 3.65% (active)
growth [6]: -6.22% (active)
growth [7]: -9.59% (active)
growth [8]: 13.2%
growth [9]: 15.6%
growth [10]: -63.1% (active)
growth [11]: 8.13% (active)
growth [12]: 4.01% (active)
growth [13]: 64.2%
growth [14]: 6.59% (active)
growth [15]: 81.3%
growth [16]: 15.9%
growth [17]: 0.995% (active)
growth [18]: -14.6% (active)
growth [19]: 56.9%
growth [20]: 5.11% (active)

O=C1NC(=O)C(=Cc2ccc(OCCCCC3CCCCC3)c(Cl)c2)C(=O)N1
growth [1]: 96.7%
growth [2]: 102%
growth [3]: 105%
growth [4]: 89.7%
growth [5]: 93.8%
growth [6]: 87.4%
growth [7]: 81.1%
growth [8]: 92.6%
growth [9]: 88.2%
growth [10]: 112%
growth [11]: 106%
growth [12]: 88.3%
growth [13]: 110%
growth [14]: 100%
growth [15]: 103%
growth [16]: 99.7%
growth [17]: 94%
growth [18]: 92.8%
growth [19]: 107%
growth [20]: 86.6%

CC1(C)C(C(=O)c2cn(CCCCF)c3ccccc23)C1(C)C
growth [1]: 85.4%
growth [2]: 82.1%
growth [3]: 112%
growth [4]: 92.9%
growth [5]: 103%
growth [6]: 98%
growth [7]: 56.9%
growth [8]: 78.5%
growth [9]: 99.3%
growth [10]: 99.5%
growth [11]: 105%
growth [12]: 71.3%
growth [13]: 92.9%
growth [14]: 94%
growth [15]: 84.5%
growth [16]: 98.8%
growth [17]: 91.5%
growth [18]: 93.2%
growth [19]: 81.1%
growth [20]: 95%

Cc1cc(-c2nc3cc(F)ccc3[se]2)cc(F)c1N
growth [1]: 59.5%
growth [2]: 34.9%
growth [3]: 83.8%
growth [4]: 71.2%
growth [5]: 23.1%
growth [6]: 79.2%
growth [7]: 83.1%
growth [8]: 66.9%
growth [9]: 103%
growth [10]: 52.4%
growth [11]: 98.4%
growth [12]: 95.8%
growth [13]: 84.9%
growth [14]: 63.5%
growth [15]: 120%
growth [16]: 101%
growth [17]: 99.7%
growth [18]: 94.7%
growth [19]: 98.5%
growth [20]: 90.3%

COc1cc(/C=C\c2cc(OC)c(OC)c(OC)c2)cc(NS(=O)(=O)c2cccc(Cl)c2)c1OC
growth [1]: 22.9%
growth [2]: 51.8%
growth [3]: 50%
growth [4]: 63.2%
growth [5]: 6.99% (active)
growth [6]: 47%
growth [7]: 9.96% (active)
growth [8]: 21.4%
growth [9]: 6.56% (active)
growth [10]: -68.2% (active)
growth [11]: -31.6% (active)
growth [12]: 11.2%
growth [13]: 112%
growth [14]: 27%
growth [15]: 37.8%
growth [16]: -2.74% (active)
growth [17]: 13.8%
growth [18]: -0.958% (active)
growth [19]: 57.3%
growth [20]: 9.89% (active)
